Sampled rows, rich in hits. Any-hit rate of the full collection: about 8.7%.
ALOX12 inh: ALOX12 (human) lipoxygenase inhibition. AID 1671190. purified 12hLO, xylenol orange hydroperoxide absorbance. P18054. 580,000 compounds, 1.1% hits. Potency, µM (doses to about 108 µM), hits mostly inhibitors
Target sequence (P18054 whole entry, looked up): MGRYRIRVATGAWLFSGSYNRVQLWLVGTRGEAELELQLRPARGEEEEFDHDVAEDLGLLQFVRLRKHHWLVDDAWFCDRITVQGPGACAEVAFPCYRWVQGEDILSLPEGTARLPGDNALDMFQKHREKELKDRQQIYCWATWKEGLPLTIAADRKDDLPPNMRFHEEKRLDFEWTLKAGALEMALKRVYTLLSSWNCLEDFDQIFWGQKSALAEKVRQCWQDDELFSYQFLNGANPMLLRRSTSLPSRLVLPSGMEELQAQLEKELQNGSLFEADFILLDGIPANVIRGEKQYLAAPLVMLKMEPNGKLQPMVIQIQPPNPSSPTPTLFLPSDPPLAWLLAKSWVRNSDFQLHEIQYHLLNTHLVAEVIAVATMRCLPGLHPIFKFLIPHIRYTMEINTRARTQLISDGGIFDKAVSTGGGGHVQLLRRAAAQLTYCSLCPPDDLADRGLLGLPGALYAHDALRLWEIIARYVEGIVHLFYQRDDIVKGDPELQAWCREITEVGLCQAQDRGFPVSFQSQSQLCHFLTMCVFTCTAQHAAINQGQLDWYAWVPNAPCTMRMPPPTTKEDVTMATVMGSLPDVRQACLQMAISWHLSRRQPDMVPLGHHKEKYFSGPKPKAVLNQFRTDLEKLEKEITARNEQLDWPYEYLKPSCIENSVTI
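Purified human 12hLO (150 nM final) in 25 mM Hepes, 0.01% Triton X-100, pH 7.0 was preincubated 15 min at room temperature with compound. Then 40 uM arachidonic acid was added, 30 min. Hydroperoxide was read by Fe-XO absorbance ratio 573/405 nm.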
HP1b binding inh: HP1-beta chromodomain-methylated histone interaction inhibition; P83916; 390,000 compounds, 0.56% hits; Potency, µM (highest dose often 114 µM), hits mostly inhibitors; AlphaScreen HP1-beta / biotin-H3K9me3 peptide binding; note: nearly all actives have a fitted effect of over 70% in size
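Compound inhibition of the preformed complex between 50 nM HP1-beta and 50 nM biotinylated H3K9me3 peptide was read by AlphaScreen. Buffer was PBS pH 7.4 with 0.01% Tween-20. Incubations ran 30 min at room temperature, with 10 ug/mL donor/acceptor beads.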
BAZ2B block: inhibitors of human BAZ2B bromodomain. AID 504333. AlphaScreen BAZ2B-H3K14Ac peptide displacement. Potency, µM (titrated, usually from 114 µM), most hits filed as inhibitors. 360,000 compounds, 4.4% hits; note: nearly all actives have a fitted effect of over 60% in size
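In this displacement format the biotinylated H3(5-23) peptide acetylated at Lys14 serves as ligand at 50 nM, with BAZ2B at 50 nM in PBS pH 7.4 containing 0.01% Tween-20. Donor and acceptor beads are 10 ug/mL final.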
JMJD2A Tudor: blocks the human JMJD2A Tudor domain. 390,000 compounds, 4.4% hits. AID 504339. Potency, µM (series often up to 114 µM), actives largely listed as inhibitors. AlphaScreen JMJD2A-Tudor / H3K4me3 peptide binding. O75164; note: nearly all actives have a fitted effect of over 50% in size
G9a block: inhibitors of human histone lysine methyltransferase G9a; Q96KQ7; G9a H3K9 monomethylation, AlphaScreen, 2 h; Potency, µM (titrated, usually from 102 µM), actives largely listed as inhibitors; 350,000 compounds, 8.8% hits; AID 504332; note: nearly all actives have a fitted effect of over 75% in size
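G9a (20 nM) preincubated 15 min RT with compounds, then 500 nM biotinylated H3K9 peptide and 20 uM SAM added; 2 h RT reaction. Monomethyl-H3K9 product detected by AlphaScreen with anti-H3K9me1 antibody, streptavidin donor and anti-rabbit IgG acceptor beads.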
Sfp inh: inhibitors of Bacillus subtilis Sfp phosphopantetheinyl transferase; Biochemical Sfp PPTase activity, qHTS; Potency, µM, hits mostly inhibitors; 310,000 compounds, 3.5% hits; AID 1490;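 note: the enzyme is Sfp with the accession as filed and its product quenches rhodamine fluorescence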
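Sfp 15 nM + cpd, 15 min RT; start w/ rhodamine-CoA 5 uM, BHQ-2-YbbR 12.5 uM (final); 50 mM Hepes pH 7.6, 10 mM MgCl2, 0.01% NP-40, 0.01% BSA; read 525/598 nm at 0 and 30 min.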
Each line names hits and unclear results; the compound was inactive in the other large screens; ! = not confirmed by another sample. Calls come from the whole dose curve; as a rule, active = well fitted curve in the direction sought with a large enough effect; inconclusive = small, poorly fitted or top-dose-only effect, or another doubt; inactive = no such curve, though single readings can be large; an effect the other way counts as inactive or inconclusive.

O=C(CSc1ccc2ccccc2c1)N1CCN(c2ccc(O)cc2)CC1	ALOX12 inh inconclusive, BAZ2B block 50µM, JMJD2A Tudor 50µM, G9a block 16µM, Sfp inh 50µM
CC(C)CC1=C/C(=C/c2ccc(-c3ccccc3)o2)C(=O)O1	ALOX12 inh 13µM, HP1b binding inh inconclusive, BAZ2B block 45µM, JMJD2A Tudor inconclusive, G9a block 13µM, Sfp inh inconclusive
COC(=O)C(C)Oc1ccc2c(=O)c(Oc3ccccc3Br)coc2c1 (stereo not drawn)	none (no result: HP1b binding inh, BAZ2B block, JMJD2A Tudor, G9a block, Sfp inh)
CN(C)[C@H]1C(=O)C(C(=O)NCN2CCCC2)=C(O)[C@]2(O)C(=O)C3=C(O)c4c(O)cccc4[C@@](C)(O)[C@H]3C[C@@H]12	G9a block 7.9µM (no result: ALOX12 inh, HP1b binding inh, BAZ2B block, JMJD2A Tudor)
COc1ccc(C2Nc3ccccc3C(=O)N2O)cc1OC (stereo not drawn)	ALOX12 inh inconclusive, JMJD2A Tudor inconclusive, G9a block 10µM
Cn1c(CNC(=O)CSc2n[nH]c(-c3ccccc3Cl)n2)nc2ccccc21	G9a block 28µM (no result: Sfp inh)
O=C(c1ccc2ccccc2c1)N1CCN(c2ccc(O)cc2)CC1	ALOX12 inh inconclusive, HP1b binding inh inconclusive, JMJD2A Tudor inconclusive, G9a block 32µM, Sfp inh inconclusive
O=C(CNC(=O)C1CCC(CNS(=O)(=O)c2ccc(F)cc2)CC1)NCc1ccccn1 (stereo not drawn)	none (no result: HP1b binding inh, BAZ2B block, JMJD2A Tudor, G9a block, Sfp inh)
C=CCNCCOCCOc1ccccc1-c1ccccc1	ALOX12 inh inconclusive, BAZ2B block 79µM, JMJD2A Tudor 50µM (no result: G9a block)
CC(/C=C/c1ccco1)=N\NC(=O)CNc1ccc2ccccc2c1	BAZ2B block 35µM, JMJD2A Tudor inconclusive, G9a block 5.6µM
O=C(CSc1ncnc2nc[nH]c12)NCc1ccccc1Cl	none (no result: HP1b binding inh, BAZ2B block, JMJD2A Tudor, G9a block, Sfp inh)
COc1cc(C(=O)Nc2ccc3oc(C)nc3c2)ccc1C	none (no result: HP1b binding inh, BAZ2B block, JMJD2A Tudor, G9a block, Sfp inh)
O=C(CCc1ccco1)NC1CCCC1	none (no result: HP1b binding inh, BAZ2B block, JMJD2A Tudor, G9a block, Sfp inh)
CC(=O)N1CCC(NC[C@H]2COCc3nc4cc(F)ccc4n32)CC1	none (no result: HP1b binding inh, BAZ2B block, JMJD2A Tudor, G9a block, Sfp inh)
Cc1ccc(-n2c(SCCN)nnc2-c2cccc(C)c2)cc1	BAZ2B block 79µM
CC(/C=C/c1ccco1)=N/NC(=O)CNc1ccccc1C	Sfp inh 50µM
C[C@H]1[C@@H]2[C@@H](O)C([C@H](C)C(=O)NCc3ccco3)CC[C@@]2(C)CC[C@@H]1NC(=O)c1cncnc1 (stereo partly drawn)	none (no result: HP1b binding inh, BAZ2B block, JMJD2A Tudor, G9a block, Sfp inh)
COCCCNCCCOc1ccc(Cl)cc1C(C)(C)C	ALOX12 inh inconclusive, JMJD2A Tudor 28µM, G9a block inconclusive, Sfp inh inconclusive
COc1cccc(Nc2ncnc3sccc23)c1	none
Cc1ccsc1/C=C1\SC(=S)N(CC2CCCO2)C1=O (stereo not drawn)	HP1b binding inh 45µM, BAZ2B block 10µM, JMJD2A Tudor 10µM, G9a block 5µM
C=CCc1cc(Cl)ccc1OCCCNC(C)CC (stereo not drawn)	ALOX12 inh inconclusive, HP1b binding inh inconclusive, JMJD2A Tudor 22µM, G9a block 10µM
S=c1oc(-c2ccncc2)nn1CCc1ccncc1	BAZ2B block 56µM
COCCCNCCOCCOc1ccccc1-c1ccccc1	HP1b binding inh inconclusive, BAZ2B block 50µM, JMJD2A Tudor 2.5µM, G9a block inconclusive, Sfp inh inconclusive
O=C(c1ccc2ccccc2c1)N1CCN(c2ccccn2)CC1	none
COc1ccc(-c2cnc3c(NC=O)cc(-c4ccccc4OC)cn23)cc1OC	ALOX12 inh 6.31µM (no result: HP1b binding inh, BAZ2B block, JMJD2A Tudor, G9a block, Sfp inh)
CCOc1cc(/C=C(\C(=O)O)c2ccc(S(=O)(=O)N3CCCC3)s2)ccc1OC	none (no result: Sfp inh)
O=C(COC(=O)c1ccc2c(c1)C(=O)N(Cc1ccncc1)C2=O)Nc1ccccc1[N+](=O)[O-]	JMJD2A Tudor inconclusive
Cc1ccc(/C=[N+](\[O-])c2ccc(N(C)C)cc2)c2nsnc12	ALOX12 inh inconclusive, HP1b binding inh 28µM, BAZ2B block 32µM, JMJD2A Tudor 25µM, G9a block 8.9µM

From PubChem BioAssay
